Out of some 5,500 compounds screened, about 2,000 (36%) were called active. About 18% were inconclusive and are not listed. Cut-off read from the data, not from the text of the source: active = normalized growth mostly below about 0.91 (no sharp cut-off); inconclusive = no clear call, values can overlap the other calls; inactive = mostly above about 0.92. Some of the results follow.
Assay: chemical genetic growth profiling, strain panel (AID 1159580);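 note: tested at 20 µM; growth read once vehicle control cultures reached saturation at 30 °C; 1 = growth at the plate median or of vehicle wells; lower values mean less growth of the strain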
Conditions: growth OD

Measured: normalized growth

CC(=O)OCC(OC(C)=O)C(OC(C)=O)C(OC(C)=O)C(OC(C)=O)C(COC(C)=O)OC(C)=O (stereo not given)
inactive: S. cerevisiae deletion strains, locus YAL021C, strain ccr4, active compounds read low 0.998 | S. cerevisiae deletion strains, locus YAL026C, strain drs2, active compounds read low 0.993 | S. cerevisiae deletion strains, locus YAL030W, strain snc1, active compounds read low 0.994 | S. cerevisiae deletion strains, locus YBL061C, strain skt5, active compounds read low 0.985 | S. cerevisiae deletion strains, locus YBR009C, strain hhf1, active compounds read low 0.994 | S. cerevisiae deletion strains, locus YBR021W, strain FUR4, active compounds read low 1.01 | S. cerevisiae deletion strains, locus YBR023C, strain chs3, active compounds read low 0.99 | S. cerevisiae deletion strains, locus YBR171W, strain sec66, active compounds read low 0.985 | S. cerevisiae deletion strains, locus YBR229C, strain ROT2, active compounds read low 0.996 | S. cerevisiae deletion strains, locus YBR231C, strain swc5, active compounds read low 0.989 | S. cerevisiae deletion strains, locus YBR279W, strain paf1, active compounds read low 0.994 | S. cerevisiae deletion strains, locus YCL011C, strain gbp2, active compounds read low 0.996 | S. cerevisiae deletion strains, locus YCL016C, strain dcc1, active compounds read low 0.994 | S. cerevisiae deletion strains, locus YCL029C, strain bik1, active compounds read low 0.984 | S. cerevisiae deletion strains, locus YCL061C, strain MRC1, active compounds read low 0.992 | S. cerevisiae deletion strains, locus YCL069W, strain vba3, active compounds read low 0.999 | S. cerevisiae deletion strains, locus YCR088W, strain abp1, active compounds read low 0.991 | S. cerevisiae deletion strains, locus YDL005C, strain med2, active compounds read low 0.989 | S. cerevisiae deletion strains, locus YDL035C, strain GPR1, active compounds read low 1.07 | S. cerevisiae deletion strains, locus YDL040C, strain nat1, active compounds read low 0.98 | S. cerevisiae deletion strains, locus YDL074C, strain BRE1, active compounds read low 1.09 | S. cerevisiae deletion strains, locus YDL101C, strain DUN1, active compounds read low 1 | S. cerevisiae deletion strains, locus YDL185W, strain tfp1, active compounds read low 0.991 | S. cerevisiae deletion strains, locus YDL192W, strain arf1, active compounds read low 1.02 | S. cerevisiae deletion strains, locus YDR001C, strain nth1, active compounds read low 0.99 | S. cerevisiae deletion strains, locus YDR069C, strain doa4, active compounds read low 0.986 | S. cerevisiae deletion strains, locus YDR101C, strain arx1, active compounds read low 1.01 | S. cerevisiae deletion strains, locus YDR137W, strain rgp1, active compounds read low 1.01 | S. cerevisiae deletion strains, locus YDR150W, strain NUM1, active compounds read low 1.01 | S. cerevisiae deletion strains, locus YDR159W, strain sac3, active compounds read low 0.979 | S. cerevisiae deletion strains, locus YDR162C, strain NBP2, active compounds read low 1.03 | S. cerevisiae deletion strains, locus YDR195W, strain ref2 0.943 | S. cerevisiae deletion strains, locus YDR297W, strain sur2, active compounds read low 0.992 | S. cerevisiae deletion strains, locus YDR318W, strain mcm21, active compounds read low 0.999 | S. cerevisiae deletion strains, locus YDR334W, strain swr1, active compounds read low 0.983 | S. cerevisiae deletion strains, locus YDR335W, strain msn5, active compounds read low 0.986 | S. cerevisiae deletion strains, locus YDR388W, active compounds read low 0.983 | S. cerevisiae deletion strains, locus YDR392W, strain spt3, active compounds read low 0.99 | S. cerevisiae deletion strains, locus YDR502C, strain sam2, active compounds read low 0.998 | S. cerevisiae deletion strains, locus YEL003W, strain gim4, active compounds read low 0.993 | S. cerevisiae deletion strains, locus YEL037C, strain rad23, active compounds read low 0.989 | S. cerevisiae deletion strains, locus YEL061C, strain CIN8 (second series), active compounds read low 0.979 | S. cerevisiae deletion strains, locus YER015W, strain faa2, active compounds read low 0.992 | S. cerevisiae deletion strains, locus YER016W, strain bim1, active compounds read low 0.988 | S. cerevisiae deletion strains, locus YER110C, active compounds read low 0.963 | S. cerevisiae deletion strains, locus YER111C, strain swi4, active compounds read low 0.985 | S. cerevisiae deletion strains, locus YER155C, strain BEM2 (second series), active compounds read low 0.981 | S. cerevisiae deletion strains, locus YER155C, strain BEM2, active compounds read low 0.972 | S. cerevisiae deletion strains, locus YER167W, strain BCK2, active compounds read low 1.01 | S. cerevisiae deletion strains, locus YFR010W, strain ubp6, active compounds read low 0.989 | S. cerevisiae deletion strains, locus YGL078C, strain dbp3, active compounds read low 0.976 | S. cerevisiae deletion strains, locus YGL086W, strain mad1, active compounds read low 1 | S. cerevisiae deletion strains, locus YGL167C, strain pmr1, active compounds read low 0.998 | S. cerevisiae deletion strains, locus YGL173C, strain kem1, active compounds read low 0.991 | S. cerevisiae deletion strains, locus YGL227W, strain vid30, active compounds read low 0.99 | S. cerevisiae deletion strains, locus YGL240W, strain doc1, active compounds read low 0.998 | S. cerevisiae deletion strains, locus YGL248W, strain PDE1, active compounds read low 1.03 | S. cerevisiae deletion strains, locus YGL253W, strain hxk2, active compounds read low 0.984 | S. cerevisiae deletion strains, locus YGR078C, strain PAC10, active compounds read low 1.02 | S. cerevisiae deletion strains, locus YGR135W, strain pre9, active compounds read low 0.964 | S. cerevisiae deletion strains, locus YGR252W, strain gcn5, active compounds read low 0.996 | S. cerevisiae deletion strains, locus YHR013C, strain ard1, active compounds read low 0.964 | S. cerevisiae deletion strains, locus YHR027C, strain rpn1, active compounds read low 0.995 | S. cerevisiae deletion strains, locus YHR030C, strain SLT2, active compounds read low 1.01 | S. cerevisiae deletion strains, locus YHR079C, strain IRE1 (second series), active compounds read low 0.987 | S. cerevisiae deletion strains, locus YHR094C, strain hxt1, active compounds read low 0.987 | S. cerevisiae deletion strains, locus YHR129C, strain ARP1, active compounds read low 1 | S. cerevisiae deletion strains, locus YHR142W, strain chs7, active compounds read low 0.983 | S. cerevisiae deletion strains, locus YHR200W, strain rpn10, active compounds read low 0.986 | S. cerevisiae deletion strains, locus YIL066C, strain RNR3, active compounds read low 1.02 | S. cerevisiae deletion strains, locus YIL073C, strain SPO22, active compounds read low 1.06 | S. cerevisiae deletion strains, locus YIL125W, strain kgd1, active compounds read low 0.976 | S. cerevisiae deletion strains, locus YIR030C, strain dcg1, active compounds read low 0.978 | S. cerevisiae deletion strains, locus YJL092W, strain hpr5, active compounds read low 0.998 | S. cerevisiae deletion strains, locus YJL095W, strain BCK1 (second series), active compounds read low 0.985 | S. cerevisiae deletion strains, locus YJL095W, strain BCK1, active compounds read low 1.05 | S. cerevisiae deletion strains, locus YJL115W, strain asf1, active compounds read low 0.975 | S. cerevisiae deletion strains, locus YJL129C, strain trk1, active compounds read low 0.988 | S. cerevisiae deletion strains, locus YJL134W, strain LCB3, active compounds read low 1 | S. cerevisiae deletion strains, locus YJL154C, strain vps35, active compounds read low 0.986 | S. cerevisiae deletion strains, locus YJL164C, strain tpk1, active compounds read low 0.986 | S. cerevisiae deletion strains, locus YJL166W, strain qcr8, active compounds read low 0.993 | S. cerevisiae deletion strains, locus YJL168C, strain set2, active compounds read low 0.98 | S. cerevisiae deletion strains, locus YJL187C, strain SWE1 (second series), active compounds read low 1.02 | S. cerevisiae deletion strains, locus YJL187C, strain SWE1, active compounds read low 1 | S. cerevisiae deletion strains, locus YJR043C, strain POL32, active compounds read low 1.07 | S. cerevisiae deletion strains, locus YKL009W, strain mrt4, active compounds read low 1.01 | S. cerevisiae deletion strains, locus YKL068W, active compounds read low 0.995 | S. cerevisiae deletion strains, locus YKL085W, strain MDH1 (second series), active compounds read low 0.992 | S. cerevisiae deletion strains, locus YKL085W, strain MDH1, active compounds read low 0.992 | S. cerevisiae deletion strains, locus YKL160W, strain elf1, active compounds read low 0.997 | S. cerevisiae deletion strains, locus YKR001C, strain vps1, active compounds read low 1.04 | S. cerevisiae deletion strains, locus YKR026C, strain gcn3, active compounds read low 0.999 | S. cerevisiae deletion strains, locus YKR091W, strain srl3, active compounds read low 0.991 | S. cerevisiae deletion strains, locus YLL001W, strain dnm1, active compounds read low 0.989 | S. cerevisiae deletion strains, locus YLL026W, active compounds read low 0.994 | S. cerevisiae deletion strains, locus YLL041C, strain sdh2, active compounds read low 0.995 | S. cerevisiae deletion strains, locus YLR027C, strain aat2, active compounds read low 0.995 | S. cerevisiae deletion strains, locus YLR039C, strain RIC1, active compounds read low 1.2 | S. cerevisiae deletion strains, locus YLR058C, strain SHM2, active compounds read low 1.02 | S. cerevisiae deletion strains, locus YLR102C, strain apc9, active compounds read low 0.975 | S. cerevisiae deletion strains, locus YLR221C, strain rsa3, active compounds read low 0.999 | S. cerevisiae deletion strains, locus YLR258W, strain gsy2, active compounds read low 0.994 | S. cerevisiae deletion strains, locus YLR262C, strain YPT6 (second series), active compounds read low 1.01 | S. cerevisiae deletion strains, locus YLR268W, strain sec22, active compounds read low 1.04 | S. cerevisiae deletion strains, locus YLR320W, strain mms22, active compounds read low 0.992 | S. cerevisiae deletion strains, locus YLR330W, strain CHS5, active compounds read low 1 | S. cerevisiae deletion strains, locus YLR342W, strain FKS1, active compounds read low 0.987 | S. cerevisiae deletion strains, locus YLR357W, strain rsc2, active compounds read low 0.982 | S. cerevisiae deletion strains, locus YLR370C, strain arc18, active compounds read low 0.99 | S. cerevisiae deletion strains, locus YLR371W, strain rom2, active compounds read low 0.989 | S. cerevisiae deletion strains, locus YLR384C, strain iki3, active compounds read low 1 | S. cerevisiae deletion strains, locus YLR418C, strain cdc73, active compounds read low 1.01 | S. cerevisiae deletion strains, locus YML016C, strain PPZ1, active compounds read low 1.01 | S. cerevisiae deletion strains, locus YML032C, strain rad52, active compounds read low 0.993 | S. cerevisiae deletion strains, locus YML120C, strain ndi1, active compounds read low 0.985 | S. cerevisiae deletion strains, locus YML124C, strain tub3, active compounds read low 0.99 | S. cerevisiae deletion strains, locus YMR058W, strain fet3, active compounds read low 0.994 | S. cerevisiae deletion strains, locus YMR078C, strain ctf18, active compounds read low 0.981 | S. cerevisiae deletion strains, locus YMR125W, strain sto1, active compounds read low 0.975 | S. cerevisiae deletion strains, locus YMR129W, active compounds read low 0.991 | S. cerevisiae deletion strains, locus YMR205C, strain PFK2, active compounds read low 0.985 | S. cerevisiae deletion strains, locus YMR223W, strain ubp8, active compounds read low 0.993 | S. cerevisiae deletion strains, locus YMR231W, strain pep5, active compounds read low 1 | S. cerevisiae deletion strains, locus YMR307W, strain GAS1, active compounds read low 1.09 | S. cerevisiae deletion strains, locus YNL067W, strain RPL9B, active compounds read low 1.01 | S. cerevisiae deletion strains, locus YNL071W, strain lat1, active compounds read low 0.99 | S. cerevisiae deletion strains, locus YNL128W, strain TEP1, active compounds read low 1 | S. cerevisiae deletion strains, locus YNL209W, strain ssb2, active compounds read low 0.998 | S. cerevisiae deletion strains, locus YNL233W, strain BNI4, active compounds read low 1.03 | S. cerevisiae deletion strains, locus YNL248C, strain rpa49, active compounds read low 1.01 | S. cerevisiae deletion strains, locus YNL250W, strain rad50, active compounds read low 0.978 | S. cerevisiae deletion strains, locus YNL271C, strain bni1, active compounds read low 0.998 | S. cerevisiae deletion strains, locus YNL298W, strain CLA4, active compounds read low 0.987 | S. cerevisiae deletion strains, locus YNL307C, strain MCK1, active compounds read low 0.977 | S. cerevisiae deletion strains, locus YNL322C, strain KRE1 (second series), active compounds read low 0.993 | S. cerevisiae deletion strains, locus YNR049C, strain mso1, active compounds read low 0.975 | S. cerevisiae deletion strains, locus YNR052C, strain pop2, active compounds read low 0.962 | S. cerevisiae deletion strains, locus YOL006C, strain TOP1, active compounds read low 1.27 | S. cerevisiae deletion strains, locus YOL012C, strain htz1 1.05 | S. cerevisiae deletion strains, locus YOL147C, strain pex11, active compounds read low 0.997 | S. cerevisiae deletion strains, locus YOR001W, strain rrp6, active compounds read low 0.997 | S. cerevisiae deletion strains, locus YOR061W, strain CKA2, active compounds read low 0.997 | S. cerevisiae deletion strains, locus YOR069W, strain VPS5, active compounds read low 1.01 | S. cerevisiae deletion strains, locus YOR070C, strain gyp1, active compounds read low 0.99 | S. cerevisiae deletion strains, locus YOR080W, strain dia2, active compounds read low 0.985 | S. cerevisiae deletion strains, locus YOR083W, strain WHI5, active compounds read low 0.995 | S. cerevisiae deletion strains, locus YOR106W, strain vam3, active compounds read low 0.989 | S. cerevisiae deletion strains, locus YOR136W, strain idh2, active compounds read low 0.973 | S. cerevisiae deletion strains, locus YOR144C, strain elg1, active compounds read low 0.975 | S. cerevisiae deletion strains, locus YOR184W, strain ser1, active compounds read low 1.06 | S. cerevisiae deletion strains, locus YOR265W, strain rbl2, active compounds read low 0.983 | S. cerevisiae deletion strains, locus YOR270C, strain vph1, active compounds read low 0.981 | S. cerevisiae deletion strains, locus YOR290C, strain snf2, active compounds read low 0.978 | S. cerevisiae deletion strains, locus YOR316C, strain cot1, active compounds read low 0.987 | S. cerevisiae deletion strains, locus YPL051W, strain arl3, active compounds read low 0.995 | S. cerevisiae deletion strains, locus YPL078C, strain atp4, active compounds read low 0.993 | S. cerevisiae deletion strains, locus YPL106C, strain sse1, active compounds read low 1.01 | S. cerevisiae deletion strains, locus YPL240C, strain hsp82, active compounds read low 0.996 | S. cerevisiae deletion strains, locus YPR119W, strain clb2, active compounds read low 0.989 | S. cerevisiae deletion strains, locus YPR141C, strain kar3, active compounds read low 0.997 | S. cerevisiae deletion strains, locus YPR163C, strain tif3, active compounds read low 0.998 | S. cerevisiae deletion strains, locus YPR167C, strain met16, active compounds read low 0.962 | S. cerevisiae deletion strains, strain wtn01, active compounds read low 1.03 | S. cerevisiae strains, strain wild type, active compounds read low 1.04

— PubChem BioAssay AID1159580 (chemical genetic matrix, 2015)
